Granule exo inh – lytic granule exocytosis inhibition; TALL-104 LAMP-1 surface exposure, flow cytometry; cells stimulated with thapsigargin and PMA; inhibition, % at 10 µM; 360,000 compounds, 0.66% hits; AID 651702;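 active = inhibition above about 55%, limit read from the data; inconclusive = no clear call, values can overlap the other calls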
SMARCA2 activ – SMARCA2 function activation, primary screen | AID 652017 | MG213 cells, MMTV-luciferase reporter, dexamethasone, overnight | activation, % at 9.1 µM | 370,000 compounds, 1% hits; in the data active = activation above about 7.8%
beta cell repl – induces beta-cell replication in MIN6 cells. MIN6 cells proliferation, ATPlite luminescence, 48 h; cells starved in 0.2% serum; 100% = growth in 10% serum. proliferation, % at 10 µM. 330,000 compounds, 0.29% hits. AID 2380;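 active = compounds whose signal lies at least 3.5 SD above the mean of all wells on their plate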
ALR inh – human ALR oxidase inhibition via reduced H2O2. P55789. purified ALR, DTT oxidation, H2O2 HRP-luminol luminescence. inhibition, % (concentration not given with the values). 290,000 compounds, 3.8% hits;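 active = mean replicate inhibition above about 79%, with every replicate also reaching it, limit read from the data; inconclusive = only one of the two criteria met; inactive = mean below limit and not every replicate reaching it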
Target sequence (P55789 whole entry, looked up): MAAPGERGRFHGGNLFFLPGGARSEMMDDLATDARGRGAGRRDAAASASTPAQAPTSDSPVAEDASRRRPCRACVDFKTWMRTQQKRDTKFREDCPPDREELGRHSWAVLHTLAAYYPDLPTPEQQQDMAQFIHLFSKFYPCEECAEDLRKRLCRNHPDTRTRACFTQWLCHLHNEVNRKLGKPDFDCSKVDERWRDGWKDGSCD
M18AAP inhibitor – blocks P. falciparum M18 aspartyl aminopeptidase; recombinant PfM18AAP, H-Glu-NHMec fluorogenic cleavage; inhibition, % at 7.35 µM; 290,000 compounds, 1.2% hits; AID 1822;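 active = inhibition above the campaign mean inhibition over all tested compounds plus 3 SD, cut at about 28% in these data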
GASC-1 inh – inhibitors of human GASC-1 (JMJD2C) demethylase. inhibition, % at 2.35 µM. 330,000 compounds, 0.069% hits. Q9H3R0. GST-JMJD2C(1-420) H3K9me3 demethylation, DELFIA europium;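 active = more than half of a compound's replicate wells show inhibition beyond 50%, single wells judged on their own value; inconclusive = some, but no more than half, of replicates pass 50% inhibition; inactive = no replicate passes 50% inhibition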;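 note: signal counts dimethyl H3K9 product captured on neutravidin plate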
Target sequence (Q9H3R0 1-420 limits assumed): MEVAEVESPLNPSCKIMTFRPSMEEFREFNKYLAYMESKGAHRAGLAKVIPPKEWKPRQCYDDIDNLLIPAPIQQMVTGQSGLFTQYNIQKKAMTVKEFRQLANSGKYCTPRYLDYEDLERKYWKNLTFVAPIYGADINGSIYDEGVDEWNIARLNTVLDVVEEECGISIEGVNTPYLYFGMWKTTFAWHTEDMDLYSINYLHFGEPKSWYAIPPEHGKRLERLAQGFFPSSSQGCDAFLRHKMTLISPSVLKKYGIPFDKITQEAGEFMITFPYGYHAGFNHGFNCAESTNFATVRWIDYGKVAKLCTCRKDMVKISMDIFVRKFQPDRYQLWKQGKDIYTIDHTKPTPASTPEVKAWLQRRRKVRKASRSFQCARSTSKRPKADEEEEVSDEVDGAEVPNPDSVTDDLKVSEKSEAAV
A number is an active result; n = inactive; u = inconclusive; x = no result shown. Sampled rows, rich in hits. Any-hit rate of the full collection: about 5.4%.

SMILES	Granule exo inh	SMARCA2 activ	beta cell repl	ALR inh	M18AAP inhibitor	GASC-1 inh
CC1CCc2c(sc3nc(CN4CCOCC4)nc(Sc4ccccc4)c23)C1 (configuration not stated)	n	n	n	98	n	n
CCCCCN1CCCCC(NC(=O)c2cc(OC)c(OC)c(OC)c2)C1=O (configuration not stated)	x	n	x	x	x	x
Cc1cc(NCc2ccccn2)n2ncc(-c3ccccc3)c2n1	n	n	n	n	n	n
COc1ccc(Nc2c3c(nc4ccccc24)CCC3)c(OC)c1	n	n	n	99	n	n
NNc1nc2sc3c(c2c(=O)n1-c1ccccc1)CCCC3	n	n	n	n	n	n
CCOc1cc(/C=C2\C(=O)ON=C2c2ccccc2)ccc1OC	n	n	n	92.3	n	n
Cc1ccc2c(C)c(C(=O)Nc3ccc(S(=O)(=O)Nc4onc(C)c4C)cc3)oc2c1	n	n	n	97	n	n
O=C(Nc1ccc(Cl)cc1)OC[C@@H]1CSCCS(=O)(=O)N1	x	n	x	x	x	x
COC(=O)C1C(O)=C(C(C)=N)C(=O)CC1(C)C (configuration not stated)	n	n	n	97.7	n	n
N=c1sccn1CC(=O)Nc1ccc(SC(F)F)cc1	n	n	n	98	n	n
CN(C)c1ccc(/C=C(\NC(=O)c2ccccc2)C(=O)NCCN2CCOCC2)cc1	n	n	n	x	n	n
Nc1nc(=S)c2ncn(C3CCCCC3)c2[nH]1	n	n	x	x	x	x
Cc1nc2oc3c(NCc4ccccn4)ncnc3c2c2c1COC(C)(C)C2	n	n	n	n	n	n
COc1ccc(/C(C)=C2\SC(=S)N(CCC(=O)O)C2=O)cc1	n	n	n	n	n	n
Cc1ccccc1-c1cc(=O)c2c(O)cccc2o1	n	n	n	n	x	n
CCCC1CCC2(CCC(=O)N2CCO)CC1 (configuration not stated)	x	n	x	x	x	x
Cc1ccccc1C([O-])=Nc1ccc[n+](-c2nc3ccccc3nc2NS(=O)(=O)c2ccccc2)c1	x	x	n	89	n	n
O=C(NCc1ccncc1)c1cccc(S(=O)(=O)Nc2ccc(SC(F)F)cc2)c1	n	n	n	n	x	n
Cc1occc1C(=O)Nc1sc2c(c1C(N)=O)CCCCC2	n	n	n	n	29	n
COC(=O)C1=CC(=O)N2CCN=C2S1	x	n	x	x	x	x
Nc1ccc(C(=O)N/N=C/c2cn(Cc3ccccc3F)c3ccccc23)cc1	n	n	n	n	n	n
CC(C)CNC(=O)OCc1cn(Cc2cccc(C(F)(F)F)c2)nn1	x	n	x	x	x	x
CS(=O)(=O)Cc1nc2ccccc2oc1=O	n	n	n	99	n	n
Cc1nc(-c2ccc(S(=O)(=O)N3CCOCC3)cc2)cs1	n	n	n	93.4	n	n
CCn1c(/C=C/c2ccc(O)cc2)nc2ccccc2c1=O	n	n	n	98	n	n
SMILES	Granule exo inh	SMARCA2 activ	beta cell repl	ALR inh	M18AAP inhibitor	GASC-1 inh
Cc1ccc(C(=O)Nc2cccc(-c3cn4ccccc4n3)c2)cc1	n	n	n	n	n	n
CCCCc1c(-c2ccccc2OC)ncn1C(C)c1ccccc1 (configuration not stated)	x	n	x	x	x	x
Cc1ccc2[nH]c3nc(NN)nnc3c2c1	n	n	n	n	31	n
Cc1c(/C=N\NC(=O)c2ccc(F)cc2)cnn1C	n	n	n	99	n	n
Cc1sc(N)nc1-c1c(C)n(C)c2ccccc12	n	n	n	99.1	n	n
CC(C)(C)c1ccc(OCC(=O)NNC(=S)NC(=O)c2ccccc2[N+](=O)[O-])c(Br)c1	n	n	n	92	n	n
Cc1ccnc(NC(c2ccccn2)c2c(C)[nH]c3ccccc23)c1 (configuration not stated)	n	n	n	98.1	n	n
O=C(/C=C/c1ccccc1)N/C(=C/c1ccccc1)C(=O)Nc1ccc(C(=O)O)cc1	n	n	n	87	n	n
Nn1c(Cc2cccc3ccccc23)nnc1SCc1ccccc1Cl	n	n	n	86.9	n	n
Cc1ccc(OCCCN2C(=O)C(=O)c3cccc(C)c32)cc1	n	n	n	n	n	n
COc1cc(C2Oc3cc(C4Oc5cc(O)cc(O)c5C(=O)C4O)ccc3OC2CO)ccc1O (configuration not stated)	n	n	n	n	n	n
CC(C)(C)OC(=O)NCc1ccccc1/C=C/S(=O)(=O)NC1CCCC1	x	n	x	x	x	x
Cc1cc(-c2n[nH]c(=S)n2N=Cc2ccc(OCc3ccccc3)cc2)n[nH]1	x	n	x	x	x	x
Cc1ccc(-c2nnc(SCC(=O)N3CCCC3)o2)cc1C	n	n	n	99	n	n
CC(=O)C1C(=O)CC(C)(O)C(C(C)=O)C1c1ccc(N(C)C)cc1 (configuration not stated)	n	n	n	98	n	n
COc1cc(/C=N/N2CCOCC2)ccc1OCc1ccccc1	n	n	n	n	n	n
COC(=O)C1(Cc2ccc(O)c(CC3OC3(C)C)c2)OC(=O)C(O)=C1c1ccc(O)cc1 (configuration not stated)	n	n	n	98	x	n
O=C1NC(c2cccc(C(F)(F)F)c2)c2c(-c3ccccc3)n[nH]c21 (configuration not stated)	x	n	x	x	x	x
CC(=O)NS(=O)(=O)c1ccc(NC(=O)/C=C/c2ccco2)cc1	n	n	n	n	n	n
NCCOc1ccccc1-c1ccccc1	n	n	n	n	n	n
O=C1C=C[C@H]2CC[C@@H](O)[C@@H]1[C@@H]2Sc1ccccc1	x	n	x	x	x	x
COc1ccc(Nc2ccc(Cl)cc2)c(C(=O)O)c1	n	n	n	99.3	n	n
CCN(CC)c1ccc(N=Cc2ccccc2[N+](=O)[O-])cc1	n	n	n	87	n	n
COC(=O)CC#C[C@@H](C)[C@H](NS(=O)(=O)c1ccc(C)cc1)C(C)(C)C	x	n	x	x	x	x
C=CCn1c(SCC(=O)N(CC)CC)nc(O)cc1=O	n	n	n	n	n	n
Cc1ccc2nc3c(c(Nc4cccc(O)c4)c2c1)CCC3	n	n	n	98	n	n
Cc1c(C(=O)c2ccc(Cl)cc2[N+](=O)[O-])c2ccccn2c1CCC#N	n	n	n	95.5	n	n
CCCCn1cnc2cc(NCc3ccncc3)ccc21	n	n	n	n	n	n

Screening results from PubChem.
